# Reference: PubChem BioAssay (NCI)
# Compounds without any hit were thinned out: in the full panel of roughly 79,000, 15% have a hit. Values without a mark were called inactive. Active and inactive are the calls of the source. Rule as the data show it: active = growth inhibition above about 70%; inactive = the rest.
# Assay: NCI Yeast Anticancer Drug Screen. Data for the bub3 strain (AID 167)
# Conditions: S. cerevisiae bub3 mutant strain, at 50.0 µM (retest, dose inferred, filed as 5.0), stronger effect = higher value
# Procedure, shortened: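 Readout: yeast growth inhibition, expressed relative to vehicle-only wells. The test organism is a mutant strain from a panel with lesions in DNA repair or checkpoint genes.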
row,Compound,growth inhibition
1,Oc1ccccc1N=CC1CCCCC1,46%
2,CC(O[Si](c1ccccc1)(c1ccccc1)C(C)(C)C)[C@H](NC(=O)OC(C)(C)C)C(=O)O[Si](c1ccccc1)(c1ccccc1)C(C)(C)C (stereo not given in full),84% (active)
3,Cn1c(=O)c2c3oc(=O)cc(O)c3c(=O)n3c4ccccc4n(c1=O)c23,75% (active)
4,CCCCCCCCCCCCCCC(O)C(=O)O (stereo not given),-28%
5,O=[N+]([O-])c1cc(I)cc(/C=N/NS(=O)(=O)c2ccc(F)cc2)c1O,17%
6,CCC/C=C1/OC(=O)C2=C[C@H]3CC[C@]21[C@]1(OC(=O)C2=C1CCC=C2)[C@H]3CCC,93% (active)
7,C=C(CC)C[C@@H]1C[C@]2(C(=O)OC)c3[nH]c4ccccc4c3CCN2C1=O,18%
8,Cc1ccc(N2C(=O)C(Cl)=C(Cl)C2=O)cc1,99% (active)
9,COc1cc2c(cc1O)CCCCC2,0%
10,CC(C)Cc1cc(O)cc2ccccc12,99% (active)
11,CCN(CC)Cc1cc(Nc2c3ccccc3nc3c4ccccc4n(C)c23)ccc1O,13%
12,CC(=O)Nc1ccc(-c2csc(Nc3ccnc4cc(Cl)ccc34)n2)cc1,40%
13,NNc1ccccc1F,44%
14,O=C(O)C1(Cc2ccc3c(c2)CCC3)Cc2ccccc2C1=O (stereo not given),-7%
15,c1cc2cc(Cc3ccc4[nH]ccc4c3)ccc2[nH]1,16%
16,COc1cc(C(c2cc3c(cc2O)OCO3)N2CCOCC2)ccc1O (stereo not given),25%
17,Cc1c(N)nc(C2CC(=O)N2CC(N)C(N)=O)nc1C(=O)NC(C(=O)NC(C)C(O)C(C)C(=O)NC(C(=O)NCCc1nc(-c2nc(C(=O)NCCNCC(C)O)cs2)cs1)C(C)O)C(OC1OC(CO)C(O)C(O)C1OC1OC(CO)C(O)C(OC(N)=O)C1O)c1cnc[nH]1 (stereo not given),96% (active)
18,Cc1[nH]nc(C(=O)N(C)C)c1N=NN(C)C,83% (active)
19,CSc1c(S(C)=O)c2ccccc2n1C (stereo not given),8%
20,CN(C)c1ccc(C=Nc2cnc3ccccc3c2)cc1,5%

row,Compound,growth inhibition
1,CCCCCCCCCCCCCCCc1nc(SCC(=O)O)n[nH]1,67%
2,Cc1ccc(S(=O)(=O)Oc2c([N+](=O)[O-])cc(C)cc2[N+](=O)[O-])cc1,34%
3,CCOC(=O)c1c(Cl)nnc(-c2ccccc2)c1-c1ccccc1,98% (active)
4,Cc1cc(O)c(C=NC(=S)C(N)=S)c(=O)o1,49%
5,C/C(=N\NC(=S)NC(C)(C)C)c1ccccn1,99% (active)
6,S=C(Nc1ccc(Br)c(Cl)c1)SCc1ccc2c(c1)OCO2,98% (active)
7,CC(=O)Nc1ccc(S(=O)(=O)N/N=C/c2cc(I)cc([N+](=O)[O-])c2O)cc1,47%
8,CCCC(O)CNCc1ccc(N(C)C)cc1 (stereo not given),5%
9,CC(=O)Nc1nnc(-c2coc3ccccc3c2=O)s1,1%
10,COc1ccc(CSC(=S)Nc2ccc(Cl)c(C(F)(F)F)c2)cc1,63%
11,CC(=O)Sc1ccc(Br)cc1,68%
12,O=C(CNc1cccc(Cl)c1)Nn1c(-c2ccccc2)nc2ccccc2c1=O,87% (active)
13,Cc1ccc(S(=O)(=O)c2cc(O)c(O)c3ccc(Br)cc23)cc1,97% (active)
14,Fc1cccc2c1cc1ccc3cccc4ccc2c1c34,-6%
15,COC1=C(/C(=N/Nc2ccc([N+](=O)[O-])cc2[N+](=O)[O-])c2ccccc2)COC1=O,-3%
16,CCOC(=O)c1cnccc1CC1(C#N)c2ccccc2C=CN1C(=O)c1ccccc1 (stereo not given),71% (active)
17,CCCCNc1ccc(-c2c(N)nc(N)nc2CC)cc1[N+](=O)[O-],-1%
18,O=C(NC1CCN(Cc2ccccc2)CC1)c1cccc(I)c1,65%
19,O/N=C1/CC2CCCc3ccc4cccc1c4c32 (stereo not given),25%
20,CC(C)c1cc(O)c2c(c1O)C1CC3C(C)(C)CCC[C@]23C(=O)O1 (stereo not given in full),64%

# Same assay, conditions: S. cerevisiae bub3 mutant strain, at 50.0 µM, stronger effect = higher value
row,Compound,growth inhibition
1,Oc1ccccc1N=CC1CCCCC1,74% (active)
2,CC(O[Si](c1ccccc1)(c1ccccc1)C(C)(C)C)[C@H](NC(=O)OC(C)(C)C)C(=O)O[Si](c1ccccc1)(c1ccccc1)C(C)(C)C (stereo not given in full),91.3% (active)
3,Cn1c(=O)c2c3oc(=O)cc(O)c3c(=O)n3c4ccccc4n(c1=O)c23,42.3%
4,CCCCCCCCCCCCCCC(O)C(=O)O (stereo not given),96.4% (active)
5,O=[N+]([O-])c1cc(I)cc(/C=N/NS(=O)(=O)c2ccc(F)cc2)c1O,53%
6,CCC/C=C1/OC(=O)C2=C[C@H]3CC[C@]21[C@]1(OC(=O)C2=C1CCC=C2)[C@H]3CCC,88.3% (active)
7,C=C(CC)C[C@@H]1C[C@]2(C(=O)OC)c3[nH]c4ccccc4c3CCN2C1=O,48.5%
8,Cc1ccc(N2C(=O)C(Cl)=C(Cl)C2=O)cc1,99.3% (active)
9,COc1cc2c(cc1O)CCCCC2,-7.5%
10,CC(C)Cc1cc(O)cc2ccccc12,98.5% (active)
11,CCN(CC)Cc1cc(Nc2c3ccccc3nc3c4ccccc4n(C)c23)ccc1O,55.3%
12,CC(=O)Nc1ccc(-c2csc(Nc3ccnc4cc(Cl)ccc34)n2)cc1,33.3%
13,NNc1ccccc1F,99.2% (active)
14,O=C(O)C1(Cc2ccc3c(c2)CCC3)Cc2ccccc2C1=O (stereo not given),90.2% (active)
15,c1cc2cc(Cc3ccc4[nH]ccc4c3)ccc2[nH]1,43.2%
16,COc1cc(C(c2cc3c(cc2O)OCO3)N2CCOCC2)ccc1O (stereo not given),42.9%
17,Cc1c(N)nc(C2CC(=O)N2CC(N)C(N)=O)nc1C(=O)NC(C(=O)NC(C)C(O)C(C)C(=O)NC(C(=O)NCCc1nc(-c2nc(C(=O)NCCNCC(C)O)cs2)cs1)C(C)O)C(OC1OC(CO)C(O)C(O)C1OC1OC(CO)C(O)C(OC(N)=O)C1O)c1cnc[nH]1 (stereo not given),93.8% (active)
18,Cc1[nH]nc(C(=O)N(C)C)c1N=NN(C)C,79.2% (active)
19,CSc1c(S(C)=O)c2ccccc2n1C (stereo not given),-39.5%
20,CN(C)c1ccc(C=Nc2cnc3ccccc3c2)cc1,-3.65%

row,Compound,growth inhibition
1,CCCCCCCCCCCCCCCc1nc(SCC(=O)O)n[nH]1,37.1%
2,Cc1ccc(S(=O)(=O)Oc2c([N+](=O)[O-])cc(C)cc2[N+](=O)[O-])cc1,94% (active)
3,CCOC(=O)c1c(Cl)nnc(-c2ccccc2)c1-c1ccccc1,97.5% (active)
4,Cc1cc(O)c(C=NC(=S)C(N)=S)c(=O)o1,-26.5%
5,C/C(=N\NC(=S)NC(C)(C)C)c1ccccn1,90.2% (active)
6,S=C(Nc1ccc(Br)c(Cl)c1)SCc1ccc2c(c1)OCO2,88.2% (active)
7,CC(=O)Nc1ccc(S(=O)(=O)N/N=C/c2cc(I)cc([N+](=O)[O-])c2O)cc1,70.5% (active)
8,CCCC(O)CNCc1ccc(N(C)C)cc1 (stereo not given),46.7%
9,CC(=O)Nc1nnc(-c2coc3ccccc3c2=O)s1,15.4%
10,COc1ccc(CSC(=S)Nc2ccc(Cl)c(C(F)(F)F)c2)cc1,88.3% (active)
11,CC(=O)Sc1ccc(Br)cc1,60.3%
12,O=C(CNc1cccc(Cl)c1)Nn1c(-c2ccccc2)nc2ccccc2c1=O,96% (active)
13,Cc1ccc(S(=O)(=O)c2cc(O)c(O)c3ccc(Br)cc23)cc1,83.8% (active)
14,Fc1cccc2c1cc1ccc3cccc4ccc2c1c34,87.5% (active)
15,COC1=C(/C(=N/Nc2ccc([N+](=O)[O-])cc2[N+](=O)[O-])c2ccccc2)COC1=O,93.3% (active)
16,CCOC(=O)c1cnccc1CC1(C#N)c2ccccc2C=CN1C(=O)c1ccccc1 (stereo not given),75% (active)
17,CCCCNc1ccc(-c2c(N)nc(N)nc2CC)cc1[N+](=O)[O-],-0.35%
18,O=C(NC1CCN(Cc2ccccc2)CC1)c1cccc(I)c1,70% (active)
19,O/N=C1/CC2CCCc3ccc4cccc1c4c32 (stereo not given),81.8% (active)
20,CC(C)c1cc(O)c2c(c1O)C1CC3C(C)(C)CCC[C@]23C(=O)O1 (stereo not given in full),94.7% (active)
